Compounds without any hit were thinned out: in the full panel of roughly 79,000, 15% have a hit. A number with no mark means an inactive call. Active and inactive are the calls of the source. No stated cut-off is given here; in the data, active means growth inhibition above about 70%; inactive means the rest.

The nature of the experiment: NCI Yeast Anticancer Drug Screen. Data for the mlh1 rad18 strain (AID 175). To be noted: S. cerevisiae mlh1 rad18 strain growth inhibition; at 50.0 µM; hits give high values. In outline:
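Read-out is yeast growth inhibition, calculated against vehicle-only controls. The compound was applied to a strain engineered with DNA damage repair alterations.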
`Cc1cn(C2CC(Br)C(COC(c3ccccc3)(c3ccccc3)c3ccccc3)O2)c(=O)[nH]c1=O` (centres undefined): the growth inhibition is 97.9% (active).
As to `CC1CCN(CCOC(=O)C(c2ccccc2)C2C=CCCC2)C1` (centres undefined), the growth inhibition was 52.7%.
As to `C=CC(c1ccccc1)[C@@]1(OC(C)=O)C(=O)C(=O)OC1C1COC(C)(C)O1` (some centres undefined), the growth inhibition was 90.4% (active).
For `CC(C)S(=O)(=O)ON1C(=O)c2ccc(N(C)C)cc2C1=O`, the growth inhibition was 97.5% (active).
For the compound `CCCC(Sc1ccccc1)c1ccccc1NC(C)=O` (centres undefined), the growth inhibition is 67.5%.
As to `Oc1c(C(Nc2ccccn2)c2ccccc2)ccc2cccnc12` (centres undefined), the growth inhibition is 94.5% (active).
Regarding `CC(=O)NC1=C(Cl)C(=O)c2ccccc2C1=O`, the growth inhibition is 99.5% (active).
In the case of `CC1OC(c2ccc3c(c2)OCO3)OC1C` (centres undefined), the growth inhibition was 64.7%.
For the compound `CN(C)CC(CN1CCCC1)C(=O)c1ccccc1` (centres undefined), the growth inhibition was 75.2% (active).
For `O=S(=O)(O)c1ccc2c(c1)C1C(C3C2C2(Cl)C(Cl)=C(Cl)C3(Cl)C2(Cl)Cl)C2(Cl)C(Cl)=C(Cl)C1(Cl)C2(Cl)Cl` (centres undefined), the growth inhibition is 84.4% (active).
With `Cc1cc(Cl)nc2ccc(Cc3ccc4nc(Cl)cc(C)c4c3)cc12` the figure was 37.8%; with `CC1CCC2(C)C(CC=C(C=O)C2(O)C=O)C12CO2` (centres undefined), 93.5% (active).
As for `Cc1c(C)c(C)c(C(=O)c2ccccc2C(=O)NCCSC(C)(C)C)c(C)c1C`, the growth inhibition is 84.3% (active).
Turning to `O=[N+]([O-])C(=C1Nc2ccccc2N1)C(Cl)=C(Cl)Cl`, the growth inhibition was 11%.
Take `CCCCNc1ccc(C(=O)OC2CCN(C)CC2)c(Cl)c1`: the growth inhibition is 92.8% (active).
Take `CC(C)(C)OC(=O)c1ccc(NCC2=C(Br)C(=O)C=CC2=O)cc1`: the growth inhibition was 89.5% (active).
Consider `N#CC(c1ccc(Cl)cc1)c1ccc([N+](=O)[O-])cc1` (centres undefined), for which the growth inhibition was 45.5%.
The figure for `O=C(CC(=O)c1ccccc1NC1=Cc2ccccc2C(=O)C1=O)C(=O)NC1=C(Cl)C(=O)c2ccccc2C1=O` is 86.2% (active); for `O=S(=O)(Nc1ccc2c3c(cccc13)C=C2)c1ccccc1` it is 92.3% (active).
Regarding `CC(=O)c1cccc(NC(=O)C(=O)NNc2n[nH]c(=S)n2N)c1`, the growth inhibition is 91.1% (active).
Regarding `Nc1ncc(C(=O)c2ccccc2)cc1[N+](=O)[O-]`, the growth inhibition was -0.8%.
For the compound `COc1ccc2cc(C3CCCC3(C)CC(=O)O)ccc2c1` (centres undefined), the growth inhibition is 64.5%.
For `CNc1ccc(N=O)cc1`, the growth inhibition is 87.6% (active).
Turning to `S=c1sc2nc(Cl)nc(Cl)c2s1`, the growth inhibition is 89.3% (active).
As to `CC(=O)O/C=C1\c2ccccc2CCC1c1ccc2ccccc2c1` (centres undefined), the growth inhibition is -0.15%.
Regarding `CC1(C)C2CCC(C2)C1OC(=O)c1ccccc1C(=O)O` (centres undefined), the growth inhibition is 32.7%.
Take `Cc1cc(=O)oc2c3c(ccc12)OC(c1ccc(Br)cc1)CC3=O` (centres undefined): the growth inhibition was -6.6%.
Consider `Cc1cc(N(CCOS(C)(=O)=O)CCOS(C)(=O)=O)ccc1C=Nc1cccc(Cl)c1`, for which the growth inhibition is 96.2% (active).
The figure for `CN(C)CCOc1cc2c(c3ccccc13)-c1ccccc1C2O` (centres undefined) is 72.8% (active); for `NC(=S)C(=Nc1ccccc1F)Nc1ccccc1F` it is 66.2%; for `CCCCOc1ccc(NC(=S)Nc2ccc(OCCN(CC)CC)cc2)cc1` it is 79.2% (active).
For `CC1CCN(CC(=O)N2c3ccccc3Sc3cc4ccccc4cc32)CC1`, the growth inhibition is -2.5%.
`CC(C)C1COC(c2ccc3ccccc3c2-c2c(O[Si](C)(C)C(C)(C)C)ccc3ccccc23)=N1` (centres undefined): the growth inhibition is 91.2% (active).
Regarding `CN(C)c1ccc(/C=C(\C#N)c2cccc(Cl)c2)cc1`, the growth inhibition was -4.75%.
As to `CCN(CC)CCNc1ccc(C)c2oc3ccc(O)cc3c(=O)c12`, the growth inhibition is 95.8% (active).
In the case of `CN(C)CC1CCc2c(ccc3ccccc23)C1=O` (centres undefined), the growth inhibition was 53.8%.
Turning to `C[C@]12CCC(=O)C=C1CC[C@@H]1[C@@H]2[C@@H](O)C[C@@]2(C)[C@H]1CC[C@]2(O)C(=O)COC(=O)CCC1CCCC1`, the growth inhibition is 84.3% (active).
With `O=C(CSc1nnc(Cc2ccccc2)o1)Nc1ccc(Cl)cc1[N+](=O)[O-]` the figure was 83.8% (active); with `Cc1cccc2c1Oc1ccccc1C2N1C(=O)/C(=C/c2ccccc2Cl)SC1=S` (centres undefined), 64.2%.

Source of the values: PubChem BioAssay (NCI).
